For experiment [1], the target named is Cellular tumor antigen p53 (Homo sapiens) (UniProt P04637). The experiment is described as follows: Primary qHTS for small molecule compounds that upregulate eGFP-tagged delta133p53alpha (in N-terminal) cells. (AID 2060322). Further: nearly all actives have a fitted effect of over 75% in size. Further: potency means the concentration at half of the fitted maximal effect.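 On activation: series mostly up to about 56 µM; 0% = DMSO vehicle and 100% = reference activator.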 Conditions: NCI-H358 eGFP-delta133p53alpha fluorescence, 24 h; activation: hits give high values. The procedure, abridged: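 NCI-H358 cells pre-induced 24 h with 10 ng/ml doxycycline to express N-terminal eGFP-delta133p53alpha, then dosed 24 h at 37C without doxycycline; fixed, Hoechst-stained, GFP intensity by laser scanning cytometry, normalized to DMSO (0%) and 57.5 uM 5-azacytidine (100%).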
For orientation: qHTS replaces the single test concentration by a dilution series.

Experiment [2] addresses Aldehyde dehydrogenase, mitochondrial (Homo sapiens) (UniProt P05091). The experiment is described as follows: qHTS for Inhibitors of the Aldehyde Dehydrogenase Family (ALDH2) Primary screen (AID 2061308).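 Further: plate controls were vehicle for no effect and reference inhibitor for full effect; nearly all actives have a fitted effect of over 55% in size.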
The target of experiment [3] is Retinaldehyde dehydrogenase 3 (Homo sapiens) (UniProt P47895). The experiment is described as follows: qHTS for Inhibitors of the Aldehyde Dehydrogenase Family (ALDH1A3) Validation screen (AID 2061312). Further: on the % scale 0 is the no-effect control and ±100 the full control effect; nearly all actives have a fitted effect of over 45% in size.
Experiment [4] has the same target. The experiment is described as follows: qHTS for Inhibitors of the Aldehyde Dehydrogenase Family (ALDH1A3) Primary screen (AID 2061315).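 Further: plate controls were DMSO vehicle for no effect and reference inhibitor for full effect.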

Inconclusive results are not listed. A number with no mark means an inactive call. Calls of active or inactive are those of the source. The call rests on the fitted dose curve; in most records, active means well fitted curve in the direction sought with a large enough effect; inconclusive means small, poorly fitted or top-dose-only effect, or another doubt; inactive means no such curve, though single readings can be large; an effect the other way counts as inactive or inconclusive.

Cellular tumor antigen p53 (Homo sapiens), sequence (P04637 whole entry, looked up): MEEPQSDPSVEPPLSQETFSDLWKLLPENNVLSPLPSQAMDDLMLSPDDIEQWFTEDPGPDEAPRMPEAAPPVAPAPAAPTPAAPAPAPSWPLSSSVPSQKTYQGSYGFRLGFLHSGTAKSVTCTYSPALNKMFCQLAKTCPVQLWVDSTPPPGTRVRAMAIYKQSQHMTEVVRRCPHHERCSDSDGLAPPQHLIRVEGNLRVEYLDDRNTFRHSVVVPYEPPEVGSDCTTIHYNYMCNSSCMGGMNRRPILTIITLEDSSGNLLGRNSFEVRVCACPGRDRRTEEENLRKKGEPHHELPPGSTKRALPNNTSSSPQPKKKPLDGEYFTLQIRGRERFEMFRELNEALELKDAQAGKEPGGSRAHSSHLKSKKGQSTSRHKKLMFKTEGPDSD

In the case of `O=C(O)CC1CCC(c2ccc(-c3ccc4nc(C(=O)NCc5ccc(OC(F)(F)F)cc5)cn4c3)cc2)CC1` (stereo not drawn), in experiment [1], the activation was 9.07%. For the same compound, the Potency result in experiment [2], in experiment [3] and in experiment [4] was “inactive” in each case.
`COc1ccc(C(=O)Nc2c(Cl)cncc2Cl)cc1OC1CCCC1`: in experiment [1], the activation is 0%. Further, the Potency entry in experiment [2], in experiment [3] and in experiment [4] was “inactive” in each case.
Take `Nc1nc(COC(=O)c2ccc([N+](=O)[O-])cc2)nc(Nc2ccccc2)n1`: the activation in experiment [1] was 0.477%. Moreover, the Potency result in experiment [2], in experiment [3] and in experiment [4] was “inactive” in each case.
`FC(F)(F)c1cc(C(F)(F)F)c2ccc3nc(-c4nnco4)cn3c2n1`: in experiment [1], the activation is 5.73%. Also, the Potency entry in experiment [2], in experiment [3] and in experiment [4] was “inactive” in each case.
`CC(C)c1nc(-c2ccc(NC(=O)Nc3cccc(C(F)(F)F)c3)c3ccccc23)c2c(N)nccn12`: the Potency in experiment [1] was 26.9 µM (active). Further, the Potency entry in experiment [2], in experiment [3] and in experiment [4] was “inactive” throughout.
On to `Cc1ccc(CCCO)c(NCc2ccc3nc(NCCCN4CCOCC4)n(Cc4nc(C)ccc4O)c3c2)c1`, for which, in experiment [1], the activation is 14.3%. Further, the Potency result in experiment [2], in experiment [3] and in experiment [4] was “inactive” throughout.
`O=C(NS(=O)(=O)c1ccc(Br)s1)c1ccc(Cl)cc1Cl`: the activation in experiment [1] was -12.4%. Further, the Potency entry in experiment [2], in experiment [3] and in experiment [4] was “inactive” in each case.
